The experiment can be described thus: NCI Yeast Anticancer Drug Screen. Data for the sgs1 strain (AID 173).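 Also: 0% = growth of vehicle-only control cultures.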 The following applies: S. cerevisiae sgs1 mutant, stronger effect = higher value. On the procedure: Growth inhibition of yeast strains with defined genetic alterations is measured as a screen for potential anti-cancer activity. Selected strains with alterations in DNA damage repair or cell cycle control were exposed to compounds and growth inhibition was measured relative to vehicle treated controls. The strain used in this assay is sgs1

Each structure is given as a SMILES string. The panel holds about 79,000 compounds, 15% with a hit somewhere; the sample as a whole holds those more often. Values without a mark were called inactive. The source made the active and inactive calls. Rule as the data show it: active = growth inhibition above about 70%; inactive = the rest.

This is an account of results in PubChem BioAssay (NCI).

Consider `Nc1ccc(Cl)cc1C(=O)c1ccccc1`, for which the growth inhibition (at 1.2 µM) is -7%; the growth inhibition (at 3.7 µM) was 1%; the growth inhibition (at 11.0 µM) was 7%; the growth inhibition (at 33.0 µM) is 63%; the growth inhibition (at 100.0 µM) is 98% (active).
As for `COc1ccc(/C=C(/C)[N+](=O)[O-])cc1`, the growth inhibition is 20% (at 1.2 µM); 41% (at 3.7 µM); 42% (at 11.0 µM); 86% (active) (at 33.0 µM); 98% (active) (at 100.0 µM).
In the case of `CC[C@@]1(O)C(=O)OCc2c1cc1n(c2=O)Cc2cc3ccccc3nc2-1`, the growth inhibition is 29% (at 1.2 µM); 82% (active) (at 3.7 µM); 95% (active) (at 11.0 µM); 96% (active) (at 33.0 µM); 95% (active) (at 100.0 µM).
Consider `C/C(=N\NC(N)=O)C(CN1CCOCC1)C(c1ccccc1)c1c(O)c2ccccc2oc1=O` (stereo not given), for which the growth inhibition was -2% (at 1.2 µM); 3% (at 3.7 µM); 1% (at 11.0 µM); -1% (at 33.0 µM); -5% (at 100.0 µM).
`CC1CN1C1=C(Cl)C(=O)C(N2CC2C)=C(Cl)C1=O` (stereo not given): the growth inhibition (at 1.2 µM) is 22%; the growth inhibition (at 3.7 µM) is 37%; the growth inhibition (at 11.0 µM) was 78% (active); the growth inhibition (at 33.0 µM) was 97% (active); the growth inhibition (at 100.0 µM) was 97% (active).
On to `CCN(CC)CCBr`, for which the growth inhibition was 0% (at 1.2 µM); 4% (at 3.7 µM); 15% (at 11.0 µM); 42% (at 33.0 µM); 73% (active) (at 100.0 µM).
Regarding `[N-]=[N+]=C1C(Cl)=C(Cl)C(Cl)=C1Cl`, the growth inhibition reads like this: (at 1.2 µM) -1%; (at 3.7 µM) 19%; (at 11.0 µM) 64%; (at 33.0 µM) 99% (active); (at 100.0 µM) 99% (active).
Regarding `O=S(=O)(O)/C(=C\c1ccccc1)c1ccccc1` (tested in a mixture with another compound), the growth inhibition reads like this: (at 1.2 µM) 0%; (at 3.7 µM) -1%; (at 11.0 µM) -2%; (at 33.0 µM) -5%; (at 100.0 µM) -4%.
